Source: PubChem BioAssay AID894 (National Center for Advancing Translational Sciences (NCATS), 2007)
Screen size: about 150,000 compounds; about 6,500 (4.3%) were called active. About 12% were inconclusive and are not listed. The sample holds actives, similar compounds and a random draw of the others, so the mix is not that of the screen. A number with no mark means an inactive call. The call rests on the fitted dose curve; in most records, active means well fitted inhibition curve with a large enough effect (not every such curve was filed as active); inconclusive means small, poorly fitted or top-dose-only effect, or another doubt; inactive means no such curve, though single readings can be large or run the other way.

molecular target: 15-hydroxyprostaglandin dehydrogenase [NAD(+)] (Homo sapiens) (UniProt P15428); experiment: qHTS Assay for Inhibitors of HPGD (15-Hydroxyprostaglandin Dehydrogenase); conditions: purified HPGD, NADH fluorescence kinetic, PGE2 substrate; activity change, negative = inhibition: active compounds read low
Method in brief: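 20 nM HPGD preincubated 15 min at room temperature with compound in 50 mM Tris-HCl pH 8, 0.01% Tween 20. Started with 1 mM NAD+ and 30 uM prostaglandin E2; NADH fluorescence (360/450 nm) read 5 times over 30-s intervals, last minus first.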
On the % scale 0 is the no-effect control and ±100 the full control effect; potency means the concentration at half of the fitted maximal effect.

Chain of 15-hydroxyprostaglandin dehydrogenase [NAD(+)] (Homo sapiens) (P15428 whole entry, looked up): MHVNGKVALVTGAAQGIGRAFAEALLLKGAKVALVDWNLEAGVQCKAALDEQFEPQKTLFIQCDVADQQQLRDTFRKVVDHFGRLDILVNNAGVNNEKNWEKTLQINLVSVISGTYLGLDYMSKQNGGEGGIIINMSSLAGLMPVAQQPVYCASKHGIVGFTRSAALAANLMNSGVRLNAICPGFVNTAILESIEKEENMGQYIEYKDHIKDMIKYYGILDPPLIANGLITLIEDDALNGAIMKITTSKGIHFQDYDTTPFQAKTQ

Row | SMILES | activity change, negative = inhibition | Potency
1 | Cc1cnc(NC(=O)CSc2c(Cl)cccc2Cl)s1 | -12.6% | –
2 | Cc1ccc(C(C)C)cc1OCCN1CCCC1 | 7.86% | –
3 | CC(C)Oc1ccc(CCc2n[nH]c(=S)n2Cc2ccccc2)cc1 | – | 10 µM (active)
4 | Cc1ccc(NC(=S)NC(=O)/C=C/c2ccc(Cl)cc2)cc1 | -18.9% | –
5 | COc1ccc2c(c1)O[C@@H](c1ccc3c(c1)OCO3)[C@H](OC(=O)NCCc1ccc(OC)c(OC)c1)C2=O | -3.81% | –
6 | COCC(C)NC(=O)c1ccc(Cl)c(Cl)c1 (configuration not stated) | -23% | –
7 | Cc1ccc(/C=N/NC(=O)c2sccc2OCc2ccc(F)cc2)cc1 | – | 31.6 µM (active)
8 | Cn1ncc2c(Nc3cccc4ccccc34)ncnc21 | -9.06% | –
9 | COc1ccccc1C1SCCN1C(=O)c1ccc([N+](=O)[O-])cc1 (configuration not stated) | -2.04% | –
10 | CCOC(=O)Nc1ccccc1N1C(=O)c2ccccc2C1=O | -2.62% | –
11 | c1ccc2[nH]c(-c3nc4ccccc4[nH]3)nc2c1 | -25.9% | –
12 | Cc1ccc(C)c(OCC(=O)N2CCN(C(=O)c3ccco3)CC2)c1 | 1.99% | –
13 | CCCC(NC(=O)c1ccco1)c1nc2ccccc2[nH]1 (configuration not stated) | -3.61% | –
14 | Cc1ccccc1-c1ccc(Nc2ccc(C(=O)N3CCOCC3)cc2)nn1 | – | 22.4 µM (active)
15 | CC(C)CNC(=S)Nc1ccc(F)cc1 | -4.13% | –
16 | CN(C)C(=O)c1ccc2c(c1)C1C3CCC(C3)C1C(c1ccccc1)N2 (configuration not stated) | -9.73% | –
17 | CCc1c(C)[nH]c(=S)c(C#N)c1C | – | 35.5 µM (active)
18 | O=[N+]([O-])c1ccc(N2CCNCC2)cc1NCc1cccnc1 | -18.8% | –
19 | S=C(NCCc1ccccc1)NCc1ccccc1Cl | -18.9% | –
20 | COC(=O)c1sc(=S)n(-c2ccccc2)c1N | – | 14.1 µM (active)
21 | CCOc1ccc(NC(=O)CCC(=O)n2nc(C)cc2C)cc1 | -8.1% | –

Row | SMILES | activity change, negative = inhibition | Potency
22 | COc1cccc([C@@H]2Oc3ccc(Br)cc3C(=O)[C@H]2OC(=O)NCc2ccc3c(c2)OCO3)c1 | -12.1% | –
23 | Cc1cc(C)n(C(=O)CCNC(=O)c2ccccc2Cl)n1 | – | 15.8 µM (active)
24 | C/C(=N/NC(=O)c1ccc(Br)o1)c1ccc(C)o1 | -27.2% | –
25 | Cc1ccc(C(=O)N/N=C/c2sc(=O)n(Cc3cccc(C(=O)O)c3)c2Cl)cc1 | – | 28.2 µM (active)
26 | Cc1cn(C2OC[C@@H](O)[C@@H]2CO)c(=O)[nH]c1=O (some centres not stated) | -7.64% | –
27 | CCOc1ccccc1N1CCN(C(=S)Nc2ccc(S(N)(=O)=O)cc2)CC1 | -4.15% | –
28 | COC(=O)CCNc1ccc2c(c1)OCCO2 | -9.02% | –
29 | CC(NC(=S)Nc1ccccc1)C1COc2ccccc2O1 (configuration not stated) | -1.93% | –
30 | CS(=O)(=O)Nc1cccc(C2=NN(S(=O)(=O)c3ccccc3)C(c3cccs3)C2)c1 (configuration not stated) | -7.08% | –
31 | O=C(CSc1nc(-c2ccco2)cc(C(F)(F)F)n1)N1CCc2ccccc2C1 | – | 2.24 µM (active)
32 | Cc1cccc(C)c1NC(=O)CSc1nnc(-c2ccccc2)n1Cc1ccc2c(c1)OCO2 | -8.72% | –
33 | O=C(O)c1cccc(S(=O)(=O)Nc2ccc(O)cc2Sc2nc3ccccc3s2)c1 | – | 10 µM (active)
34 | O=C(Nc1cccc2ncccc12)C(Cl)(Cl)Cl | -18.4% | –
35 | COCc1c(C(=O)N/N=C/C2CC=CCC2)nnn1-c1nonc1N (configuration not stated) | -10.3% | –
36 | CCC(C)NC(=O)c1cc(Cl)ccc1OC (configuration not stated) | -11.4% | –
37 | C=CCNCCCCOc1ccccc1 | -5.77% | –
38 | Cc1nnc(-c2ccc(Oc3ccc(C)c(C)c3)c([N+](=O)[O-])c2)o1 | – | 10 µM (active)
39 | O=C(CSc1nnc(SCc2ccc(Cl)cc2)s1)N/N=C/c1ccccc1Cl | -3.98% | –
40 | CCOC(=O)C1CCCN(C(=O)c2cncc(Br)c2)C1 (configuration not stated) | -7.12% | –
41 | CCc1ccc(C2C(C#N)=C(N)N(N(C)C)C3=C2C(=O)CCC3)s1 (configuration not stated) | -10.8% | –
42 | COc1ccc([N+](=O)[O-])cc1N(CC(O)Cn1nnc2ccccc21)S(=O)(=O)c1ccc(C)cc1 (configuration not stated) | – | 28.2 µM (active)

Row | SMILES | activity change, negative = inhibition | Potency
43 | O=C(NCC1CCCO1)c1ccc2ccccc2n1 (configuration not stated) | -27.3% | –
44 | COc1ccc2c(c1)CCc1c(C(=O)N3CCCC3)noc1-2 | – | 20 µM (active)
45 | COc1cc(CCC(=O)OCC(=O)Nc2cccc(S(N)(=O)=O)c2)cc(OC)c1OC | -6.23% | –
46 | C=CCC1CCC(=O)N2CCCC12 (configuration not stated) | -1.41% | –
47 | CCC(=O)Nc1c(C)n[nH]c1C | -8.91% | –
48 | C/C(=N\NC(=O)c1ccc(NS(=O)(=O)c2cccs2)cc1)c1ccc2ccccc2c1 | -21.6% | –
49 | Cc1onc(-c2ccccc2)c1C(=O)N1CCOCC1 | 0.967% | –
50 | CCOC(=O)c1sc(=S)n2c1[nH]c(=O)c1ccc(C(=O)OC)cc12 | – | 8.91 µM (active)
51 | O=C(CN1C2=NCCN2c2ccccc21)c1cccs1 | -3.36% | –
52 | CC(=O)c1c(N2CCOCC2)nc(=S)n(-c2cc(C)ccc2C)c1C | -12.5% | –
53 | COc1cc(/C=N/O)ccc1OCc1ccc([N+](=O)[O-])cc1 | -3.26% | –
54 | O=S(=O)(NCc1ccccn1)c1ccc(F)cc1 | -6.74% | –
55 | O=C(c1ccccc1)c1ccc(OC(=O)N2CCCC2)cc1 | -20% | –
56 | O=S(=O)(NCC1CCCO1)c1cnc(Cl)c(Cl)c1 (configuration not stated) | -16.1% | –
57 | CCc1ccc(NC(=O)C(C)OC(=O)/C=C/c2cccc([N+](=O)[O-])c2)cc1 (configuration not stated) | -2.79% | –
58 | C/C(CCC(=O)OC[C@H]1O[C@H](C#Cc2ccccc2)C=C[C@@H]1Oc1ccc(C)cc1)=N\OC[C@@H](O)[C@H]1O[C@@H]2OC(C)(C)O[C@@H]2[C@H]1O | -19.5% | –
59 | O=C(NC1CC1)c1cccc(Br)c1 | -26.7% | –
60 | Cn1cnc(C(F)(F)F)c1-c1ccc([N+](=O)[O-])cc1 | -0.963% | –
61 | COc1cccc(C(=O)NNC(=O)c2ccccc2Br)c1 | -0.052% | –
62 | COc1ccccc1-c1cc(C(=O)N2CCCCC2)no1 | – | 3.55 µM (active)
